High-throughput results (PubChem BioAssay)
Sampled rows, rich in hits. Any-hit rate of the full collection: about 4.8%.
ALOX15 inhib – 15-hLO (ALOX15) enzyme inhibition; P16050; purified 15hLO-1, xylenol orange hydroperoxide absorbance; Potency, µM (highest dose often 57.1 µM), actives largely listed as inhibitors; actives 1.4% (n = 74,000); AID 887; note: nearly all actives have a fitted effect of over 55% in size
Target sequence (P16050 whole entry, looked up): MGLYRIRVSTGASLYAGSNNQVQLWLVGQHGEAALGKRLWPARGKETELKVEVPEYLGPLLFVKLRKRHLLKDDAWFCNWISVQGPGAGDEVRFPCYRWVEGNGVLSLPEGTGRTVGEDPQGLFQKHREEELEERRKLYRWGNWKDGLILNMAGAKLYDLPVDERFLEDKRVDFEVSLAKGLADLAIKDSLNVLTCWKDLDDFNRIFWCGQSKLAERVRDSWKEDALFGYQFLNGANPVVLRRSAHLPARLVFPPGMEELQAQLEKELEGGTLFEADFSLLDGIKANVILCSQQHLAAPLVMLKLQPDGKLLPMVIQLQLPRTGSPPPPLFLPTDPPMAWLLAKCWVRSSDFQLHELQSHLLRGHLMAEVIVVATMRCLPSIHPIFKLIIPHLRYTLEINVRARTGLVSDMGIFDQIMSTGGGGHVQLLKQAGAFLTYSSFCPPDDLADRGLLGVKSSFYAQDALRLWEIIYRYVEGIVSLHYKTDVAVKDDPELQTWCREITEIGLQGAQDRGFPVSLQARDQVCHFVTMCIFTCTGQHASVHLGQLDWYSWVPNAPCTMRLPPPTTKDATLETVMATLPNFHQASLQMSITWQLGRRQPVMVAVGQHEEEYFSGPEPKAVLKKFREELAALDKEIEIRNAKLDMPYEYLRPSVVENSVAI
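Inhibition is scored from a chromogenic endpoint. After 15 min enzyme-compound contact, arachidonic acid (50 uM final) reacts 6 min with 40 nM 15hLO-1 at room temperature, then Fe-XO reagent is added for 30 min and absorbance ratio recorded.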
HEK293 cAMP ctrl – counter-screen for TSHR agonists: cAMP increase in parental HEK293; parental HEK293 CNG cAMP sensor, membrane potential fluorescence; Potency, µM (series often up to 57.1 µM), hits mostly activators; actives 2.5% (n = 73,000); AID 938; note: nearly all actives have a fitted effect of over 55% in size
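Counterscreen for endogenous-receptor signalling: CNG-channel HEK 293 cells report cAMP rise by membrane depolarization. After 60 min dye equilibration with 100 uM RO 20-1724, compounds incubated 30 min before bottom-read fluorescence at 590 nm.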
Caspase-7 inhib – allosteric or competitive inhibitors of human caspase-7; AID 889; recombinant caspase-7, Ac-DEVD-AFC fluorescence rate; Potency, µM (series often up to 57.5 µM), actives largely listed as inhibitors; actives 0.02% (n = 75,000); active = well fitted inhibition curve with a large enough effect in the main read-out, with a control signal flat, not every such curve was filed as active; inconclusive = small, poorly fitted or top-dose-only effect, or a change in a side signal
TSHR agonist – agonists of human thyroid stimulating hormone receptor. HEK293-CNG-TSHR cells (CNG channel as cAMP sensor), membrane potential dye, cAMP. actives 0.48% (n = 73,000). P16473. Potency, µM (doses to about 57.1 µM), actives largely listed as activators; active = well fitted activation curve with a large enough effect in the main read-out, with a control signal flat, not every such curve was filed as active; inconclusive = small, poorly fitted or top-dose-only effect, or a change in a side signal; inactive = no such curve, though single readings can be large or run the other way; reference of the percent scale not stated here;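 note: the control signal comes from parental cells without the receptor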
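cAMP rise detected as CNG-channel membrane depolarization by fluorescent dye (emission 590 nm), 30 min after compound, following 60 min dye loading containing 100 uM RO 20-1724 at room temperature. Cells: TSHR/CNG HEK 293, with parental CNG HEK 293 as control.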
Caspase-1 inhib – blocks human caspase-1 allosterically or competitively; P29466; Caspase-1 enzyme, Ac-WEHD-AFC fluorogenic rate; Potency, µM (highest dose often 57.5 µM), most hits filed as inhibitors; actives 0.03% (n = 75,000); AID 900
ERK AVP inh – vasopressin-driven ERK pathway inhibition. Potency, µM (titrated, usually from 57.5 µM), hits mostly inhibitors. HEK293-V1b, vasopressin-stimulated pERK AlphaScreen. actives 0.99% (n = 72,000); note: nearly all actives have a fitted effect of over 55% in size
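HEK293 cells stably expressing V1b receptor, preincubated 30 min at 37 °C with compound, then stimulated 5 min with 25 nM vasopressin. Phospho-ERK by AlphaScreen SureFire after 5 h RT; normalized to DMSO and vasopressin; AC50 by Hill fit.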
HEK293 cAMP cnt – raises cAMP in parental HEK293 cells lacking TSH receptor | parental HEK293 CNG biosensor, cAMP membrane potential fluorescence | 150 tested, under 10 active | shares compounds with TSHR agonist | activity change, negative = inhibition, % at 32.9 µM
Each line names hits and unclear results; the compound was inactive in the other large screens (follow-up assays come after a bar, where shown). Unless noted, calls come from the whole dose curve; as a rule, active = well fitted curve in the direction sought with a large enough effect; inconclusive = small, poorly fitted or top-dose-only effect, or another doubt; inactive = no such curve, though single readings can be large; an effect the other way counts as inactive or inconclusive.

COC(=O)N1CCC2(CC1)CN(C(=O)Nc1ccc(OC)cc1)C2	none
O=C(c1cc(-c2ccccc2O)on1)N1CCc2ccccc2C1	ERK AVP inh inconclusive
CC(=O)NC(CC(=O)O)C(=O)NC(CCC(=O)O)C(=O)O (stereo not given)	none (no result: HEK293 cAMP ctrl, TSHR agonist)
CCC1CCCCN1C(=O)CSc1nnc(-c2c[nH]c3ccccc23)o1 (stereo not given)	none
COc1ccc(-c2nn(-c3ccccc3)cc2C(=O)O)cc1	none (no result: ERK AVP inh)
Cc1noc(C)c1C(=O)N1CCC2(CCN(C(=O)NC(C)C)CC2)CC1	none
O=c1cc(-c2ccccc2)oc2cc(O[C@@H]3O[C@H](CO)[C@@H](O)[C@H](O)[C@H]3O)c(O)c(O)c12	none (no result: HEK293 cAMP ctrl, TSHR agonist)
c1ccc(-n2cnc3cc(NCc4ccncc4)ccc32)cc1	ERK AVP inh inconclusive | HEK293 cAMP cnt inactive
Cc1ccccc1-c1nc(CN2CCC(C(=O)N3CCN(c4ccccn4)CC3)CC2)c(C)o1	none | HEK293 cAMP cnt inactive
COc1ccc(C2Nc3ccccc3C(=O)N2Cc2ccco2)cc1COc1ccc(NC(C)=O)cc1 (stereo not given)	ALOX15 inhib 16µM, TSHR agonist 0.63µM | HEK293 cAMP cnt inactive
O=C(Cn1c(CN2CCCCC2)nc2ccccc2c1=O)NC1CCCCC1	HEK293 cAMP ctrl inconclusive, TSHR agonist inconclusive
N#CCSc1nnc(COc2cccc3ccccc23)n1-c1cccc(Cl)c1	none
Cc1oc(-c2cccc(Cl)c2)nc1CN1CCCC(C(=O)NC(C)c2ccc3c(c2)OCCO3)C1 (stereo not given)	ERK AVP inh inconclusive | HEK293 cAMP cnt inactive
Cc1oc(-c2cccc(Cl)c2)nc1CN1CCCC(C(=O)NCc2ccco2)C1 (stereo not given)	none
COCCOC(=O)c1c(C)oc2ccc(NS(=O)(=O)c3ccccc3)cc12	none
O=C(CN(Cc1ccc(F)cc1)S(=O)(=O)c1ccccc1)N1CCCCC1	ALOX15 inhib inconclusive, TSHR agonist 25µM | HEK293 cAMP cnt inactive
Brc1ccc(Oc2nnnn2-c2ccccc2)cc1	TSHR agonist 25µM | HEK293 cAMP cnt inactive
Cc1nn(C)c(C)c1S(=O)(=O)N(CC(=O)Nc1nccs1)c1ccc(C(C)C)cc1	TSHR agonist 7.9µM | HEK293 cAMP cnt inactive
COC(=O)C1=C(C)NC(=O)NC1c1cn(-c2ccccc2)nc1-c1cccs1 (stereo not given)	TSHR agonist 25µM | HEK293 cAMP cnt inactive
CCOC(=O)c1ccc(NC(=O)c2ccc(CN3CCOCC3)cc2)cc1	ERK AVP inh 32µM (no result: TSHR agonist) | HEK293 cAMP cnt inactive
CC(=O)C(C)Oc1ccc2c3c(c(=O)oc2c1)CCCC3 (stereo not given)	HEK293 cAMP ctrl inconclusive, TSHR agonist inconclusive, ERK AVP inh inconclusive
Cc1onc(-c2ccccc2Cl)c1C(=O)Nc1ccc(-n2nncc2-c2ccco2)cc1	TSHR agonist 6.3µM | HEK293 cAMP cnt inactive
COc1cc2cc(CN(Cc3nnnn3C3CCCC3)C3CCCC3)c(=O)[nH]c2cc1OC	ERK AVP inh inconclusive
C[C@@]1(C(NC(=O)c2ccc(-c3ccccc3)cc2)c2ccc(Cl)cc2)C[C@H]1C1CCCCC1 (stereo not given in full)	none (no result: ALOX15 inhib)
N=c1c(C(=O)NCc2ccc(F)cc2)cc2c(=O)n3ccccc3nc2n1Cc1ccco1	Caspase-7 inhib inconclusive (no result: Caspase-1 inhib) | HEK293 cAMP cnt inactive
COc1cc2c(N3CCOCC3)cc(O)c(CC(=O)Nc3ccccc3)c2cc1OC	TSHR agonist 32µM | HEK293 cAMP cnt inactive
COc1ccc(C)cc1NC(=O)CSc1nnc(-c2ccc(C)cc2)o1	HEK293 cAMP ctrl inconclusive, TSHR agonist inconclusive
CC(=O)N1CCCc2cc(S(=O)(=O)N(CC(C)C)CC(C)C)ccc21	TSHR agonist 13µM | HEK293 cAMP cnt inactive
O=C(c1ccc(Br)o1)N(Cc1ccccc1)c1ccccn1	HEK293 cAMP ctrl inconclusive, TSHR agonist inconclusive, ERK AVP inh inconclusive | HEK293 cAMP cnt inactive
COC(=O)c1cc(C(=O)OC)cc(N2C(=O)CC(Sc3nc(C)cc(C)n3)C2=O)c1 (stereo not given)	TSHR agonist 25µM | HEK293 cAMP cnt inactive
